# GAA850 FXN act = activators of GAA850 frataxin (FXN) promoter; HEK293 lucGAA850 FXN promoter luciferase reporter, 24 h; percent of 10 µM SAHA response; activation, % at 6 µM; actives 0.56% (n = 360,000); AID 540364;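 active = activation above the average of all compounds screened plus 3 SD, cutoff fixed separately per campaign, cut at about 7.5% in these data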;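 also: 0% = DMSO wells and 100% = 10 µM SAHA wells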
# C2C12 statin = suppression of simvastatin myotoxicity; actives 0.78% (n = 330,000); rescue of ATP level, % at 7.49 µM; C2C12 myotubes + simvastatin, ATP luminescence, 48 h; scaled: DMSO 0, geranylgeraniol control 100; AID 602340;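 active = mean ATP rescue above about 67%, or every replicate alone reaching that limit, limit read from the data, passing the limit was not always enough; inconclusive = no clear call, values can overlap the other calls; inactive = mean under the limit and some replicate under it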;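 also: myotubes were challenged with 10 µM simvastatin during compound exposure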
# esBAF inh = blocks esBAF chromatin remodeling in mouse ES cells | Bmi1-luciferase knock-in reporter, 24 h; 100% = twice the neutral-well signal | reporter increase, % at 12.5 µM | actives 2% (n = 350,000); in the data active = activation above about 40%; inconclusive = no clear call, values can overlap the other calls;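 also: 0% = median of the plate's neutral control wells and 100% = double that signal; a rise in the Bmi1 reporter signal indicates esBAF inhibition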
# Wnt act = activators of Wnt/beta-catenin signaling | Wnt/beta-catenin reporter cell assay, activator, plate reader | activation, % at 9.35 µM | actives 1.2% (n = 300,000); in the data active = activation above about 30%, passing the limit was not always enough; inconclusive = no clear call, values can overlap the other calls;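 also: 0% = neutral control wells and 100% = positive control wells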
# MITF act = activators of MITF-driven TRPM1 promoter activity in SK-MEL-5 cells; SK-MEL-5 TRPM1-promoter luciferase, 24 h; % of positive control, neutral wells = 0; activation, % at 12.5 µM; actives 0.75% (n = 300,000);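 active = mean activation of at least 80% with every replicate also reaching 80%; inconclusive = mean reaches 80% but some replicate falls short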;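 also: 0% = neutral control wells and 100% = parthenolide positive control wells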
# Active calls of the source: *; ? = inconclusive; nt = no result shown. This is a sample that favours compounds with a hit; in the whole collection about 3.3% have one here.
SMILES,GAA850 FXN act,C2C12 statin,esBAF inh,Wnt act,MITF act
c1csc(-c2cnc3ccccc3n2)c1,4,nt,nt,55*,nt
O=C(NCCc1c[nH]c2ccccc12)c1ccccc1,4,-7,30,-1,12
O=C(OC1CCCCC1)c1ccc(NC(=O)c2ccco2)cc1,2,-55,60*,-3,55
O=C(CCCOc1ccc(Cl)cc1)N1CCCCC1,0,-14,17,7,49
COC(=O)c1[nH]c2ccc(C)cc2c1NC(=O)CN1CCN(C(=O)c2ccccc2)CC1,-1,96*,3,0,-15
N/C(CS(=O)(=O)c1ccccn1)=N\OC(=O)c1ccccc1Cl,5,nt,nt,54*,nt
CC(=O)c1ccc(OCc2cc(C(=O)N3CC[C@@H]4CCCC[C@H]4C3)no2)cc1,7,-8,69*,37*,73
COc1cc(OC)cc(C(=O)OCC(=O)NCc2ccco2)c1,1,10,-4,47*,-4
COc1cc(SC)ccc1C(=O)Nc1cccc(C2OCCCO2)c1,3,27,68*,-5,75
Cc1cc(N/N=C/c2ccc3c(c2)OCO3)nc2ccccc12,4,nt,nt,-1,98*
O=C(Nc1ccccc1F)N1[C@H](CO)[C@@H]2c3ccccc3NC[C@@H]21,nt,31,63*,nt,nt
CCn1cnc2cc(NCc3ccc(Br)cc3)ccc21,nt,nt,nt,36*,nt
C[C@@H]1CN([C@H](C)CO)C(=O)Cc2cc(NS(=O)(=O)c3ccc(Cl)cc3)ccc2O[C@@H]1CN(C)C(=O)NC1CCCCC1,nt,3,-4,nt,nt
O=C(CSc1ccsc1[N+](=O)[O-])NCc1ccco1,0,nt,nt,33*,-5
O=C(Nc1ccccn1)c1ccc(Cl)c(S(=O)(=O)N2CCCC2)c1,4,-16,56*,3,41
CC(C)NC(=O)NCC[C@H]1CC[C@@H](NC(=O)CCN2CCCCC2)[C@H](CO)O1,nt,-12,-3,nt,nt
CCC(CC)C(=O)c1c[nH]c(C(=O)NCC2CCCO2)c1 (stereo not given),1,107*,-7,nt,9
Cc1cccc2c(=O)c(C(=O)NCCc3ccccc3)c[nH]c12,2,-4,52*,5,39
Cn1c(CNc2ccccc2)nc2ccccc21,4,3,66*,nt,-7
C[C@@H]1CCCCO[C@H](CN(C)S(=O)(=O)c2ccc(Cl)cc2)[C@H](C)CN([C@@H](C)CO)C(=O)c2cc(NS(C)(=O)=O)ccc2O1,nt,163*,5,nt,nt
C[C@@H]1CN([C@H](C)CO)C(=O)c2cccc(NS(=O)(=O)c3cccs3)c2O[C@H]1CN(C)C(=O)Nc1ccc(C(F)(F)F)cc1,nt,73*,-3,nt,nt
O=C(CCc1ccccc1)Nc1ccc(F)cc1F,3,-2,66*,13,55
CCCNC(=O)C[C@@H]1CC[C@H]2[C@@H](COC[C@H](O)CN2Cc2ccc(Cl)c(Cl)c2)O1,nt,-2,-3,nt,nt
Nc1cccnc1Oc1ccccc1F,-1,27,-7,-2,-6
O=C(NCCc1ccccc1)c1c(O)c2ccccc2[nH]c1=O,0,-12,50*,5,38
SMILES,GAA850 FXN act,C2C12 statin,esBAF inh,Wnt act,MITF act
COc1ccc(NC(=O)c2coc(C)c2)cc1,5,12,74*,10,nt
c1ccc(-c2cn(C[C@H]3CC[C@@H]([C@@H]4CC[C@H](Cn5cc(-c6ccccc6)nn5)O4)O3)nn2)cc1,-1,-5,2,-4,0
COc1ccc(OC)c(NC(=O)Nc2ccc(Cl)cc2)c1,1,-10,9,nt,34
CC1(CC(=O)Nc2ccccc2)NC(=S)N(c2ccccc2)N1 (stereo not given),2,nt,29*,3,10
CC(=O)CCc1ccccc1,0,-2,3,-1,2
O=C(CCc1ccccc1)Nc1ccc(NC(=O)c2ccco2)nc1,2,-16,36,36*,?
CCOC(=O)C(C)On1c(-c2ccccc2)nc2ccc([N+](=O)[O-])cc21 (stereo not given),3,nt,nt,nt,99*
O=C(N[C@H]1CC[C@H](CCNC(=O)C2CCCC2)O[C@H]1CO)c1ccccn1,nt,1,3,nt,nt
COCCNC(=O)C[C@H]1C=C[C@H](NC(=O)NC2CCCCC2)[C@@H](CO)O1,nt,1,3,nt,nt
Cc1cc(C)c2nc(N3CCN(C(=O)c4ccco4)CC3)sc2c1,2,1,54*,-21,91*
CCC(=O)Nc1c(C#N)c2nc3ccccc3nc2n1-c1ccccc1C,-2,192*,-3,-6,-13
CC(=O)c1ccc(Nc2ncnc3c2oc2ccccc23)cc1,5,-21,65*,nt,60
S=C(NCCc1ccccc1)Nc1ccc(Nc2ccccc2)cc1,-4,-8,14,-1,2
COc1ccccc1N1CCN(C(=O)Nc2cccc(Cl)c2)CC1,2,20,13,-2,27
C=CCN1C(=O)C2C(C(=O)NC)C3C=CC2(O3)C1C(=O)NCc1ccc(OC)cc1 (stereo not given),-1,105*,-4,nt,19
C[C@H]1CN([C@@H](C)CO)C(=O)Cc2cc(NC(=O)C3CC3)ccc2O[C@H]1CN(C)C(=O)Nc1ccc2c(c1)OCO2,nt,-1,6,nt,nt
CCCC(c1nnnn1Cc1ccc(OC)cc1)N1CCN(c2ccccc2)CC1 (stereo not given),0,137*,-1,-3,nt
O=C(N/N=C/c1cn(-c2ccccc2)nc1-c1cc2ccccc2o1)c1cccnc1,7,nt,nt,73*,7
Cc1cccc(NC(=O)Nc2ccc3c(c2)C(=O)N(C)[C@@H]2CC[C@H](CC(=O)O)O[C@H]2CO3)c1,nt,9,4,nt,nt
O=C(NNC(=O)OCc1ccccc1)OCc1ccccc1,4,-2,25,-2,21
Cc1ccc(S(=O)(=O)N[C@@H](C)CO)cc1,nt,nt,nt,-4,nt
C[C@@H]1CN([C@H](C)CO)C(=O)c2cccc(NC(=O)C3CCOCC3)c2O[C@@H]1CN(C)CC1CCCCC1,nt,36,4,nt,nt
CO[C@@H]1CN(C)C(=O)c2cc(NC(=O)C3CC3)ccc2OC[C@@H](C)N(C(=O)Nc2ccc(C(F)(F)F)cc2)C[C@H]1C,nt,-13,11,nt,nt
COc1ccc(S(=O)(=O)Nc2ccc3c(c2)C(=O)N([C@@H](C)CO)C[C@H](C)[C@@H](CN(C)C(=O)C2CCCCC2)OCCCC[C@@H](C)O3)cc1,nt,nt,2,nt,nt
COc1ccc(-c2cn3cc(C)ccc3n2)cc1Br,6,nt,nt,18,11
SMILES,GAA850 FXN act,C2C12 statin,esBAF inh,Wnt act,MITF act
COc1ccc(-n2nc(C(=O)NCC(=O)N3CCN(c4ccccc4F)CC3)c3ccccc3c2=O)cc1OC,3,3,30,4,71
Cc1ccsc1/C=N/NC(=O)c1ccc2ccccc2c1,-1,nt,nt,20,44
Fc1ccc(N/N=C/C=C/c2ccccc2)c(F)c1,5,-6,51*,12,46
c1ccc(-c2noc(-c3cccc4ccccc34)n2)nc1,1,-3,-47,nt,-6
O=C(C[C@@H]1C[C@@H]2c3cc(NC(=O)c4ccc5c(c4)OCO5)ccc3O[C@@H]2[C@H](CO)O1)NCc1cccnc1,nt,-1,-2,nt,nt
O=C(CSCc1ccccc1Cl)Nc1ccc2c(c1)OCCO2,1,-2,-24,-5,135*
